# Experimental data: article PMC7862700, “An all-to-all approach to the identification of sequence-specific readers for epigenetic DNA modifications on cytosine”
# Tests used:
# Assay in all cases: DAPPL (digital affinity profiling via proximity ligation, sequencing); 10 mM Tris-HCl pH 7.5, 50 mM NaCl, 1 mM DTT, 4% glycerol, room temperature, 30 min; GST-TFs on glutathione beads, 16-mer random dsDNA library, 0.1% formaldehyde crosslink after washing; high values mean tight binding
# FEV = target: T1, FEV (Homo sapiens, UniProt Q99581 1-238); conditions: protein: recombinant; tags: N-terminal GST; dsDNA, one strand shown
# T1 sequence: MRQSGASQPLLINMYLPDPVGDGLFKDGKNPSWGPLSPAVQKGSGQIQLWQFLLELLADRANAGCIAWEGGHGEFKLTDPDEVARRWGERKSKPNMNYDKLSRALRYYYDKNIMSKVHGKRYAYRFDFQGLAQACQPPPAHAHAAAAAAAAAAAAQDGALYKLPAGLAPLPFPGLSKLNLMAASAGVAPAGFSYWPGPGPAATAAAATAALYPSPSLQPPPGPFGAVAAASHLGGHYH
# Procedure, shortened: (§1)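 Human transcription factors fused to GST were expressed in yeast, captured on glutathione beads, given DNA barcodes and pooled with a GST-only negative control. Pools were incubated with 200 nmole of a 16-mer random double-stranded DNA library in Tris/NaCl/DTT/glycerol buffer at room temperature for 30 min. They were then washed, crosslinked with 0.1% formaldehyde, proximity-ligated (BsaI/T4 ligase, 1 h, 37 °C), PCR-amplified and sequenced on an Illumina NextSeq500. Binding signal is each 6-mer's read frequency for a factor divided by its frequency for the GST control.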
# ETV5 = ETV5 (Homo sapiens, UniProt P41161 1-510); conditions: protein: recombinant; tags: N-terminal GST; dsDNA, one strand shown
# Procedure, shortened: as §1
# HSF1 = HSF1 (Homo sapiens, UniProt Q00613 1-529); conditions: protein: recombinant; tags: N-terminal GST; chain copies: 3; dsDNA, one strand shown
# Procedure, shortened: as §1
# SPIC = target: T2, SPIC (Homo sapiens, UniProt Q8N5J4 1-248); conditions: protein: recombinant; tags: N-terminal GST; dsDNA, one strand shown
# T2 sequence: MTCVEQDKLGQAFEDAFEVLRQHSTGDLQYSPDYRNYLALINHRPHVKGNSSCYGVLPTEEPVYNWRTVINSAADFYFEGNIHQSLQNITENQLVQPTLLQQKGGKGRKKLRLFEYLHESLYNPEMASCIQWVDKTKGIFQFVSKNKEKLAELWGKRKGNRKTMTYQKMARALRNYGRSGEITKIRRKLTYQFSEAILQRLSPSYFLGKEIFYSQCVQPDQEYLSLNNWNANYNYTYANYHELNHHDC
# Procedure, shortened: as §1
# ELF4 = ELF4 (Homo sapiens, UniProt Q99607 1-663); conditions: protein: recombinant; tags: N-terminal GST; dsDNA, one strand shown
# Procedure, shortened: as §1
# ELK4 = target: T3, ELK4 (Homo sapiens, UniProt P28324-2 1-405); conditions: protein: recombinant; tags: N-terminal GST; dsDNA, one strand shown
# T3 sequence: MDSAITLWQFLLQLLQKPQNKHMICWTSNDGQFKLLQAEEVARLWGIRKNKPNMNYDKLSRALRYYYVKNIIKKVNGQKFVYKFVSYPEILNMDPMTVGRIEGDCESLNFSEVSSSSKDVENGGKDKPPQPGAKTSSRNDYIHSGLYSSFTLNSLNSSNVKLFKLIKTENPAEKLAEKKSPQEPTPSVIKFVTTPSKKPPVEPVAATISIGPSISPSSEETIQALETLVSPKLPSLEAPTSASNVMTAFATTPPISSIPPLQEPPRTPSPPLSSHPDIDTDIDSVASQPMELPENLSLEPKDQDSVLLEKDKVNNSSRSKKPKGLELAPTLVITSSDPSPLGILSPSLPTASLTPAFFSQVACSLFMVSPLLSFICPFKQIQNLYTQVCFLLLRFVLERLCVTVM
# Procedure, shortened: as §1
# ETV2 = target: T4, ETV2 (Homo sapiens, UniProt O00321 1-342); conditions: protein: recombinant; tags: N-terminal GST; dsDNA, one strand shown
# T4 sequence: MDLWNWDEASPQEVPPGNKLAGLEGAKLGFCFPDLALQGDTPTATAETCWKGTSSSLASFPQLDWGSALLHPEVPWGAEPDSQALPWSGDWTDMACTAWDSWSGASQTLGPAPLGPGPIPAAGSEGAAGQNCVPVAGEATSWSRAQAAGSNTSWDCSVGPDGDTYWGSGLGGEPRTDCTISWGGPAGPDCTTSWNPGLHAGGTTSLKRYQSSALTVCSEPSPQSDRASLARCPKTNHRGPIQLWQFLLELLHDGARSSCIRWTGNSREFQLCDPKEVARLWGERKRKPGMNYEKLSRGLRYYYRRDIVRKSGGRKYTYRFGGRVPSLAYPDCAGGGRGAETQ
# Procedure, shortened: as §1
# ELF3 = target: T5, ELF3 (Homo sapiens, UniProt P78545 1-371); conditions: protein: recombinant; tags: N-terminal GST; dsDNA, one strand shown
# T5 sequence: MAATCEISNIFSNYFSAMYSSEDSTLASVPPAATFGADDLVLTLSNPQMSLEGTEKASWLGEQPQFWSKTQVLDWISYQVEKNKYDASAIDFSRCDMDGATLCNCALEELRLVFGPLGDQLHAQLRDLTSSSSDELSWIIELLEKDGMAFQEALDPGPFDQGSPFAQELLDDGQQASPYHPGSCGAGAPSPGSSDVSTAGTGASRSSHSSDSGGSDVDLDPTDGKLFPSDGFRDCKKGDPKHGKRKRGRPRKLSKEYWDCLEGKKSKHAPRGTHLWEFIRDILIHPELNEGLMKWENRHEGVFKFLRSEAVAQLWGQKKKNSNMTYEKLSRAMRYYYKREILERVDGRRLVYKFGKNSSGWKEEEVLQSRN
# Procedure, shortened: as §1
# CRX = CRX (Homo sapiens, UniProt O43186 1-299); conditions: protein: recombinant; tags: N-terminal GST; dsDNA, one strand shown
# Procedure, shortened: as §1
# ETV1 = ETV1 (Homo sapiens, UniProt P50549 1-477); conditions: protein: recombinant; tags: N-terminal GST; dsDNA, one strand shown
# Procedure, shortened: as §1
# ERF = target: T6, ERF (Homo sapiens, UniProt P50548 1-548); conditions: protein: recombinant; tags: N-terminal GST; dsDNA, one strand shown
# T6 sequence: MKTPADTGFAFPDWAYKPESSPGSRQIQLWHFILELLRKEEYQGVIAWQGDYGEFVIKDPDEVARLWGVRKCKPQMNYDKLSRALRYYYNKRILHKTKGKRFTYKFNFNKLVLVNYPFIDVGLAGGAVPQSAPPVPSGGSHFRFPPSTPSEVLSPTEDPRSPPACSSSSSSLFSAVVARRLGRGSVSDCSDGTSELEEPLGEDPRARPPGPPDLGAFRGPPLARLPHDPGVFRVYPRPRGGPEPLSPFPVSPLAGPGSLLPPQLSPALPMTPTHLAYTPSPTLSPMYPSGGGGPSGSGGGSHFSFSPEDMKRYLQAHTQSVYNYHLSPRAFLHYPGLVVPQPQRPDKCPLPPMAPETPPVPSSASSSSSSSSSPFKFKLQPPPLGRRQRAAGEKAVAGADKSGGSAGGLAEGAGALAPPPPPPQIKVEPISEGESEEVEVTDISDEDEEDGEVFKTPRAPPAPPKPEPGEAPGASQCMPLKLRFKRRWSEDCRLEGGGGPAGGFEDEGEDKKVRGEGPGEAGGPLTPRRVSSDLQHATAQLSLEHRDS
# Procedure, shortened: as §1
# ETV3L = target: T7, ETV3L (Homo sapiens, UniProt Q6ZN32 1-361); conditions: protein: recombinant; tags: N-terminal GST; dsDNA, one strand shown
# T7 sequence: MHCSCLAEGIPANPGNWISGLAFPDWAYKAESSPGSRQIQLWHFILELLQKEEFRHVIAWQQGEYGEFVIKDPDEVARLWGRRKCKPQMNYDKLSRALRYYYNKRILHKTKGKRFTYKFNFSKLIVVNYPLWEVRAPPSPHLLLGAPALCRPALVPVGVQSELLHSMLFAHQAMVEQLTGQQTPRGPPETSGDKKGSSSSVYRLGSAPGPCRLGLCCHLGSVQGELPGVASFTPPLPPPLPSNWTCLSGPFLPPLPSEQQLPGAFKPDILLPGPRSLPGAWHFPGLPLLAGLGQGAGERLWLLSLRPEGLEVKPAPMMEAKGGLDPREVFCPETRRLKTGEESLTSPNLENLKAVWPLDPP
# Procedure, shortened: as §1
# ETS2 = target: T8, ETS2 (Homo sapiens, UniProt P15036 1-469); conditions: protein: recombinant; tags: N-terminal GST; dsDNA, one strand shown
# T8 sequence: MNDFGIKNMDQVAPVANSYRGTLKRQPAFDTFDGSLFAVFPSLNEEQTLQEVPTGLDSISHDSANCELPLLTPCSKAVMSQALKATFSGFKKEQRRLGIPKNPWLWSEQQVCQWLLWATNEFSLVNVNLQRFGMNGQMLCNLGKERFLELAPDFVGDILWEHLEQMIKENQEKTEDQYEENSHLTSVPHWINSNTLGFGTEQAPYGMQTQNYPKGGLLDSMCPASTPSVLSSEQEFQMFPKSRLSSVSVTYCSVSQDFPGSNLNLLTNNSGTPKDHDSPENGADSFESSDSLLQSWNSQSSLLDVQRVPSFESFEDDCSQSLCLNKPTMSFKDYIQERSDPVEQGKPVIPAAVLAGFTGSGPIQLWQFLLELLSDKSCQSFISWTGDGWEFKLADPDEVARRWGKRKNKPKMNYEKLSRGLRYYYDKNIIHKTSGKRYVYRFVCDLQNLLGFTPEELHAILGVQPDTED
# Procedure, shortened: as §1
# SPDEF = target: T9, SPDEF (Homo sapiens, UniProt O95238 1-335); conditions: protein: recombinant; tags: N-terminal GST; dsDNA, one strand shown
# T9 sequence: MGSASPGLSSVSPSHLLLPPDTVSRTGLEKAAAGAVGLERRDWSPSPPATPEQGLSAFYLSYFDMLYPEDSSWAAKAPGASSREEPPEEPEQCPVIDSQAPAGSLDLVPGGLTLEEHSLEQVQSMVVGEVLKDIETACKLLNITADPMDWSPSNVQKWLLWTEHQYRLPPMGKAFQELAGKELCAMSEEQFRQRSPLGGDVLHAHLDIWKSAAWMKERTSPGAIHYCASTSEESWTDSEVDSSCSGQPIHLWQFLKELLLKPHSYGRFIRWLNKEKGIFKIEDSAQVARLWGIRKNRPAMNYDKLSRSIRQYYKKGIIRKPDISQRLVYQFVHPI
# Procedure, shortened: as §1
# ETV7 = target: T10, ETV7 (Homo sapiens, UniProt Q9Y603 1-341); conditions: protein: recombinant; tags: N-terminal GST; dsDNA, one strand shown
# T10 sequence: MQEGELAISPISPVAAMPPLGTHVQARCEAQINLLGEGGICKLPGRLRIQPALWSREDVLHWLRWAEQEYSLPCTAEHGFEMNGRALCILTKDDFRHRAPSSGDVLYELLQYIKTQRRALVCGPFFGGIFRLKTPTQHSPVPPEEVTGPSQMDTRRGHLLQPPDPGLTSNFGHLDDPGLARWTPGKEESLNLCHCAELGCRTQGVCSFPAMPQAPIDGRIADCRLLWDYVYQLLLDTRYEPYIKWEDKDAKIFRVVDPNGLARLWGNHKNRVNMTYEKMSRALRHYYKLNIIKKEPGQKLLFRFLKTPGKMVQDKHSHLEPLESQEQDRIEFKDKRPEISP
# Procedure, shortened: as §1
# ELF5 = target: T11, ELF5 (Homo sapiens, UniProt Q9UKW6-2 1-255); conditions: protein: recombinant; tags: N-terminal GST; dsDNA, one strand shown
# T11 sequence: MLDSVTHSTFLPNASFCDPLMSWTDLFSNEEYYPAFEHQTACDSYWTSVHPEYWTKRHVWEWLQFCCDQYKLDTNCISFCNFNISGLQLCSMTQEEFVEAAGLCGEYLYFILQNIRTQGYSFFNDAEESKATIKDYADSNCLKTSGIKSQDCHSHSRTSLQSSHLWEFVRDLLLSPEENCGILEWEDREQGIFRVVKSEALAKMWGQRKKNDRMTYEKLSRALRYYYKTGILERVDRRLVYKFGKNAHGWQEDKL
# Procedure, shortened: as §1
# ETV3 = target: T12, ETV3 (Homo sapiens, UniProt P41162-2 1-143); conditions: protein: recombinant; tags: N-terminal GST; dsDNA, one strand shown
# T12 sequence: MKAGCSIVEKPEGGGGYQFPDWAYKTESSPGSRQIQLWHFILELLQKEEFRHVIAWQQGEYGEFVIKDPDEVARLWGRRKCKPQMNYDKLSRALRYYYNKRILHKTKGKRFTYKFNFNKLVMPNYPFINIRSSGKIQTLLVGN
# Procedure, shortened: as §1
# ETV6 = ETV6 (Homo sapiens, UniProt P41212 1-452); conditions: protein: recombinant; tags: N-terminal GST; dsDNA, one strand shown
# Procedure, shortened: as §1
# Sequence of HSF1 (Q00613 whole entry): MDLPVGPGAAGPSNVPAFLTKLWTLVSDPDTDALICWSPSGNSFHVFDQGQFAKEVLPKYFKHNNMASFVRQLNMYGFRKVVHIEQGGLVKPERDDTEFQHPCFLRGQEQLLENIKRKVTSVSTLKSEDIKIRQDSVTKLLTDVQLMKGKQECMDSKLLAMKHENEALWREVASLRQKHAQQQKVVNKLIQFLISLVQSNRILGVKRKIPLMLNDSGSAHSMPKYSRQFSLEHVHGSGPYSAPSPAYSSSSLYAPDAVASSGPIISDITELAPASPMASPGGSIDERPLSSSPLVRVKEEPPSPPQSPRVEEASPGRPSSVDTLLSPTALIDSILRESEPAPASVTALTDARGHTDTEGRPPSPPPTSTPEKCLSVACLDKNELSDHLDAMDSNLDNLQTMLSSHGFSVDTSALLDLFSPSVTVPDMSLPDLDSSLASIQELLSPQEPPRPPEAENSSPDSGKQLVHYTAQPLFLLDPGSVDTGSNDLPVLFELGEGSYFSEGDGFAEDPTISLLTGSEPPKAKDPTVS
# Sequence of ELF4 (Q99607 whole entry): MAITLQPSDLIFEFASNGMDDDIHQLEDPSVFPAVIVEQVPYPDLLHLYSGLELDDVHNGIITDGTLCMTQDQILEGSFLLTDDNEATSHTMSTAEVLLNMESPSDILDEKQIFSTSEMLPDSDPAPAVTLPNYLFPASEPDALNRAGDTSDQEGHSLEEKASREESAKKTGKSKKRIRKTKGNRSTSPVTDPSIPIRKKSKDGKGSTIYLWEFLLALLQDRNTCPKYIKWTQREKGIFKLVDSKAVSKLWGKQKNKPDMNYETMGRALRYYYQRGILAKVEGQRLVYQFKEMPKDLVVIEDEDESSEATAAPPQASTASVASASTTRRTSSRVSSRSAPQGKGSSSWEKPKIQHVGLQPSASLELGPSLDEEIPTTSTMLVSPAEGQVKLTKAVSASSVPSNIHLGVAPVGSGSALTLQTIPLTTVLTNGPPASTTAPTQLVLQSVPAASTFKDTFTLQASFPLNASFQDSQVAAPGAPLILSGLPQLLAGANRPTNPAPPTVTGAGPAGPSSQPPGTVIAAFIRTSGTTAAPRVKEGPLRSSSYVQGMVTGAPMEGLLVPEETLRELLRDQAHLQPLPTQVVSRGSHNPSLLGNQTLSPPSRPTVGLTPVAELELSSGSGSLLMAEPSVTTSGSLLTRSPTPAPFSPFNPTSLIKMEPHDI
# Sequence of ETV1 (P50549 whole entry): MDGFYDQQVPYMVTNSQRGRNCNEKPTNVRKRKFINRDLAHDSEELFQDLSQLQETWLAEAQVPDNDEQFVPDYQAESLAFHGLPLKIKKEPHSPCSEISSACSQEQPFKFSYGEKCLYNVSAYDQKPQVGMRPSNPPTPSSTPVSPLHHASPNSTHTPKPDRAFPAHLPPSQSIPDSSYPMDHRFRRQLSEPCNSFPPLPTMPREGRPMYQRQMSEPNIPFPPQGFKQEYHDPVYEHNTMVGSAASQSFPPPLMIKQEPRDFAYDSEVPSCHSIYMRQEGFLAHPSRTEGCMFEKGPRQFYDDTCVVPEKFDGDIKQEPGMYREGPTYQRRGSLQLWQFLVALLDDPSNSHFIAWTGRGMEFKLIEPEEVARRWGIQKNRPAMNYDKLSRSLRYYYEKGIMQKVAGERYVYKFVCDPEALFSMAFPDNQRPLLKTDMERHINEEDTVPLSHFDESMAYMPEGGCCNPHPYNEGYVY
# Sequence of ETV6 (P41212 whole entry): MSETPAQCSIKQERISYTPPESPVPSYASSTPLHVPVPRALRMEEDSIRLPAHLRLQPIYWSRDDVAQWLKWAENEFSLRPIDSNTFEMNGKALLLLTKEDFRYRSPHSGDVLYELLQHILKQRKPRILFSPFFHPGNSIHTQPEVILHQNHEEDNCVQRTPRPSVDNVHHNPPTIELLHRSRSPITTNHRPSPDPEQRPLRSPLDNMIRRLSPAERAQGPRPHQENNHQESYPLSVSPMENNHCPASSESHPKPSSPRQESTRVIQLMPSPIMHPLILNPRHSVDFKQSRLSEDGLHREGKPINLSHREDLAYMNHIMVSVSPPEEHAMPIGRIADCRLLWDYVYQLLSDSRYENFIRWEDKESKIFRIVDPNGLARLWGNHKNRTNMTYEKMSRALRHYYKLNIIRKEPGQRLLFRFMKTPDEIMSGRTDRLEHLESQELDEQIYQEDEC
# Sequence of ETV5 (P41161 whole entry): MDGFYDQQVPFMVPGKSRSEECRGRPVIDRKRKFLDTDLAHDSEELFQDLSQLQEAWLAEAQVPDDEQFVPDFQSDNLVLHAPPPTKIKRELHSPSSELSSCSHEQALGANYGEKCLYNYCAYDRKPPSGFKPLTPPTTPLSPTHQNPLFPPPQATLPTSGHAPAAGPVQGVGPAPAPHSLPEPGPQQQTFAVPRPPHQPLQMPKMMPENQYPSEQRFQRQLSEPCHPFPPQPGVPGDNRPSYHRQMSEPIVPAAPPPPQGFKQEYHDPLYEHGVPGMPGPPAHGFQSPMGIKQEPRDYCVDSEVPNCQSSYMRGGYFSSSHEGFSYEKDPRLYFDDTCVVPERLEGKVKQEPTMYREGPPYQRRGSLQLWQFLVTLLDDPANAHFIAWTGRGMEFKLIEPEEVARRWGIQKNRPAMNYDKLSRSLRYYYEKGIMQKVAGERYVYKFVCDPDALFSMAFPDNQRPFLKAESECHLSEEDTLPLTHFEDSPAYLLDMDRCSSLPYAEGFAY
# Sequence of CRX (O43186 whole entry): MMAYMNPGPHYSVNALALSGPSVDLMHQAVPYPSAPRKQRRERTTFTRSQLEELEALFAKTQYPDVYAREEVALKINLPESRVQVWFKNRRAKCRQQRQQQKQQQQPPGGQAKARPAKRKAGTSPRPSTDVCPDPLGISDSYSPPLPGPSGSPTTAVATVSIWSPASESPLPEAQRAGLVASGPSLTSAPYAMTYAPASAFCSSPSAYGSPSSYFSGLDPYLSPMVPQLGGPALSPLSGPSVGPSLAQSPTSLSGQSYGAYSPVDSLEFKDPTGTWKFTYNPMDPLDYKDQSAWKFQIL
sequence,measurement,setting,value
ATGATA,binding signal,FEV,"1.25 fold enrichment (6-mer frequency, TF over GST control)"
same,binding signal,ETV5,"1.17 fold enrichment (6-mer frequency, TF over GST control)"
same,binding signal,HSF1,"1.23 fold enrichment (6-mer frequency, TF over GST control)"
same,binding signal,SPIC,"1.07 fold enrichment (6-mer frequency, TF over GST control)"
same,binding signal,ELF4,"1.26 fold enrichment (6-mer frequency, TF over GST control)"
same,binding signal,ELK4,"1.27 fold enrichment (6-mer frequency, TF over GST control)"
same,binding signal,ETV2,"1.2 fold enrichment (6-mer frequency, TF over GST control)"
same,binding signal,ELF3,"1.21 fold enrichment (6-mer frequency, TF over GST control)"
same,binding signal,CRX,"1.39 fold enrichment (6-mer frequency, TF over GST control)"
same,binding signal,ETV1,"1.17 fold enrichment (6-mer frequency, TF over GST control)"
same,binding signal,ERF,"1.21 fold enrichment (6-mer frequency, TF over GST control)"
same,binding signal,ETV3L,"1.22 fold enrichment (6-mer frequency, TF over GST control)"
same,binding signal,ETS2,"1.17 fold enrichment (6-mer frequency, TF over GST control)"
same,binding signal,SPDEF,"1.22 fold enrichment (6-mer frequency, TF over GST control)"
same,binding signal,ETV7,"1.16 fold enrichment (6-mer frequency, TF over GST control)"
same,binding signal,ELF5,"1.23 fold enrichment (6-mer frequency, TF over GST control)"
same,binding signal,ETV3,"1.2 fold enrichment (6-mer frequency, TF over GST control)"
same,binding signal,ETV6,"1.18 fold enrichment (6-mer frequency, TF over GST control)"
